# Test results published in PubChem BioAssay (NCI).
# “And” between values parts separate entries of the source, which are not always exact repeats. Equal entries are not always repeated. Compounds without any hit were thinned out: in the full panel of roughly 79,000, 15% have a hit. A number with no mark means an inactive call. The source made the active and inactive calls. No stated cut-off is given here; in the data, active means growth inhibition above about 70%; inactive means the rest.
# Assay: NCI Yeast Anticancer Drug Screen. Data for the sgs1 mgt1 strain (AID 161);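 further: 0% = growth of cultures given vehicle only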
# Settings: S. cerevisiae sgs1 mgt1 strain, active compounds read high; at 50.0 µM unless noted
# How it was run: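 Read-out: growth inhibition vs vehicle controls. Cells: mutant yeast strain deficient in DNA damage repair.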
row,Structure (SMILES),growth inhibition
1,OC1COC(OCc2ccccc2)C(O)C1O (centres undefined),-18.1% and -11.5%
2,COc1nc(NC2OC(CO)C(O)C(O)C2O)c(I)c(=O)[nH]1 (centres undefined),2%
3,CC(=O)CC(C)(C)c1cc(-c2ccccc2)on1,-6.25%
4,COc1ccc(C(c2ccc(OC)cc2)N2C(=O)CCC2C(=O)O)cc1 (centres undefined),-48.8%
5,CCOC(=O)c1cccc(N)c1C(=O)OCCN(CC)CC,-3.75%
6,CCCCCCC1OC(C)C(C)O1 (centres undefined),23.9%
7,O=C(O)C1(F)CC1(c1ccccc1)c1ccccc1 (centres undefined),14.5%
8,c1nc2nc(N3CCOCC3)nc(N3CCOCC3)c2[nH]1,23.9%
9,COc1ccccc1C(=O)N/N=C/c1cccc([N+](=O)[O-])c1,13.7%
10,COC(=O)c1ccccc1NS(=O)(=O)c1ccc(Cl)cc1,75.7% (active)
11,CO/N=C1/OC(=O)OCC1(c1ccccc1)c1ccccc1,2.7%
12,CCOC(=O)C(C)NC(=O)c1ccccc1 (centres undefined),-14.6%
13,Cn1c([N+](=O)[O-])cnc1CSc1nc(-c2ccccc2)no1,33.8%
14,COC1CCC(=O)N1CN(C(C)=O)c1ccc(C)cc1 (centres undefined),-25.2%
15,COc1ccc(COC(=O)Nc2ccc(Br)cc2)c(OC)c1,27.2%
16,O=C1OC(c2ccccc2)=N/C1=C\c1ccccc1,-15.5% and 20.9%
17,CCC1(C=O)C(=O)NC(=O)N1C (centres undefined),2%
18,CCN(CCOC)C(C)=O,17.6%
19,O=C1CCCc2ccc3c(c21)CC1(Cc2cc4c(cc2C1)CCCC4)C3,34%
20,CN(C)c1ccc(NC(=O)C(c2ccccc2)c2ccccc2)cc1,0.4%
21,ClC(Cl)(Cl)c1ncnc2nc[nH]c12,0.5%
22,O=c1c(O)c(-c2cc(O)c(O)c(O)c2)oc2cc(O)cc(O)c12,7.55%
23,CCOC(CC(=O)NCCNC(C)=O)OCC,7.2%
24,O=C1c2ccccc2CC(c2ccccc2)N1c1ccccc1 (centres undefined),31.4%

# Assay: NCI Yeast Anticancer Drug Screen. Data for the cln2 rad14 strain (AID 165);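 further: 0% = growth equal to vehicle treated cultures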
# Settings: S. cerevisiae cln2 rad14 strain, active compounds read high; at 50.0 µM unless noted
# How it was run: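 Test compounds were added to cln2 rad14 yeast cultures; inhibition of growth was then determined by comparison with vehicle treatment.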
row,Structure (SMILES),growth inhibition
1,Nc1ccc(OCc2ccccc2)cc1[N+](=O)[O-],14.5%
2,COC(=O)c1cc(C(=O)OC)c(CC(=O)C(=O)NC2C3CC4CC(C3)CC2C4)nc1CC(=O)C(=O)NC1C2CC3CC(C2)CC1C3 (centres undefined),10.2%
3,COc1ccc(-c2nnc(N)s2)cc1OC,-1.6%
4,CC1(CO)C2CCC(CC2)C1CO (centres undefined),-20.2%
5,CC(C)CCCC(C)C1CCC2C3CC4OC45CC(O)CCC5(C)C3CCC12C (centres undefined),7.3%
6,COC(=O)C(Cc1ccccc1)C(=O)C(CC(=O)OC(C)(C)C)NC(=O)OC(C)(C)C (centres undefined),10.8%
7,O=C(O)c1cscc1Cc1cccs1,-30.6%
8,CSc1ccc(NC(=O)c2ccc(Cl)cc2)cc1,-22.7%
9,COc1ccc2c(c1)-c1c(ccc(OC)c1O)CC(c1ccccc1)[N+](C)(C)CC2 (centres undefined),-12.4%
10,CC1=Nc2ccccc2C12C(c1ccccc1)C(c1ccccc1)C(=O)N1c3ccccc3CC12 (centres undefined),20.1%
11,O=CC(O)C(Cl)C(Cl)C(O)CCl (centres undefined),9.75% and -46%
12,C=C1CC[C@@H](C)[C@](C)(CCc2ccoc2)C/C=C\C=C/1C(=O)O,48.1%
13,O=c1[nH]c(=O)c2[nH]c(Br)nc2[nH]1,0.2%
14,N#CC(C(=O)C(=O)Nc1nccs1)c1ccccc1 (centres undefined),41.9%
15,CCCCc1cc(C(=O)OC/C(C)=N/NC(N)=O)c2ccccc2n1,-27.6%
16,CC(=O)Nc1cccc(OC(=O)Nc2ccc(F)c(Cl)c2)c1,70.7% (active)
17,OC1COC(OCc2ccccc2)C(O)C1O (centres undefined),-18.2% and -46.3%
18,COc1nc(NC2OC(CO)C(O)C(O)C2O)c(I)c(=O)[nH]1 (centres undefined),-6.25%
19,CC(=O)CC(C)(C)c1cc(-c2ccccc2)on1,-61.6%
20,COc1ccc(C(c2ccc(OC)cc2)N2C(=O)CCC2C(=O)O)cc1 (centres undefined),17.1%

row,Structure (SMILES),growth inhibition
1,CCOC(=O)c1cccc(N)c1C(=O)OCCN(CC)CC,-25.2%
2,CCCCCCC1OC(C)C(C)O1 (centres undefined),-5.15%
3,O=C(O)C1(F)CC1(c1ccccc1)c1ccccc1 (centres undefined),-38.2%
4,c1nc2nc(N3CCOCC3)nc(N3CCOCC3)c2[nH]1,8.45%
5,COc1ccccc1C(=O)N/N=C/c1cccc([N+](=O)[O-])c1,-11.7%
6,COC(=O)c1ccccc1NS(=O)(=O)c1ccc(Cl)cc1,47.8%
7,CO/N=C1/OC(=O)OCC1(c1ccccc1)c1ccccc1,11.1%
8,CCOC(=O)C(C)NC(=O)c1ccccc1 (centres undefined),-52.2%
9,Cn1c([N+](=O)[O-])cnc1CSc1nc(-c2ccccc2)no1,-1.1%
10,COC1CCC(=O)N1CN(C(C)=O)c1ccc(C)cc1 (centres undefined),28.4%
11,COc1ccc(COC(=O)Nc2ccc(Br)cc2)c(OC)c1,-16.6%
12,O=C1OC(c2ccccc2)=N/C1=C\c1ccccc1,-5.7% and -23.2%
13,CCC1(C=O)C(=O)NC(=O)N1C (centres undefined),6.25%
14,CCN(CCOC)C(C)=O,-1.75%
15,O=C1CCCc2ccc3c(c21)CC1(Cc2cc4c(cc2C1)CCCC4)C3,-13.9%
16,CN(C)c1ccc(NC(=O)C(c2ccccc2)c2ccccc2)cc1,-23.8%
17,ClC(Cl)(Cl)c1ncnc2nc[nH]c12,9.95%
18,O=c1c(O)c(-c2cc(O)c(O)c(O)c2)oc2cc(O)cc(O)c12,1.1%
19,CCOC(CC(=O)NCCNC(C)=O)OCC,2.05%
20,O=C1c2ccccc2CC(c2ccccc2)N1c1ccccc1 (centres undefined),-22.4%
